# Assay results reported in PubChem BioAssay (EPA / NIEHS).
# Values joined by “and” are separate entries in the source; they are usually repeats but may differ in a detail not shown here. Equal entries are not always repeated. Results filed as inconclusive are left out. Active and inactive are the calls of the source. Rule for the calls, unless noted: active = hit-call score of the fitted dose curve at least 0.9, where 1 is the maximum; inconclusive = response in the unintended direction; inactive = score below 0.9.
# Experiments:
# [1] = target: human Serotonin, 5-Hydroxytryptamine Receptor 3 (5HT3), HTR3A (gene 3359) (UniProt P46098); assay: NVS_LGIC_h5HT3: NovaScreen (NVS) Ligand-Gated Ion Channel Assay for human Serotonin, 5-Hydroxytryptamine Receptor 3 (5HT3) (AID 2283325)
# Chain of human Serotonin, 5-Hydroxytryptamine Receptor 3 (5HT3), HTR3A (gene 3359) (P46098 whole entry, looked up): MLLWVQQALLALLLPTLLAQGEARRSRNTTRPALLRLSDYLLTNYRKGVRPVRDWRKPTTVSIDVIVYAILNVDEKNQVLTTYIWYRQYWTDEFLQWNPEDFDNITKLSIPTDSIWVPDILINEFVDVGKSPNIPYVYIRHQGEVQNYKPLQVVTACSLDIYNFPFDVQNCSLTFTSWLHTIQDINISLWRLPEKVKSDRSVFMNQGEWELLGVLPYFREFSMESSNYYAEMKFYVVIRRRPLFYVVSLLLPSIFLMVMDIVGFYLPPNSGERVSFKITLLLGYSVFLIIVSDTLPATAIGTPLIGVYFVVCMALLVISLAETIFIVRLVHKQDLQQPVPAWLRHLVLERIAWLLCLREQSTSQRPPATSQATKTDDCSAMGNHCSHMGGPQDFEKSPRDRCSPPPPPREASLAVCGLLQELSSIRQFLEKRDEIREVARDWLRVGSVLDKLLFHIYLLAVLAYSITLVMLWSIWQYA
# In short: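 Radioligand displacement binding to human 5-HT3 from HEK293 membranes, read by filter-based scintillation counting after 1 h. Screen at 25 uM in duplicate; chemicals passing threshold were retested in concentration-response up to 50 uM.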
# [2] = target: rat Oxytocin Receptor (OXT), Oxtr (gene 25342) (UniProt P70536); assay: NVS_GPCR_rOXT: NovaScreen (NVS) G Protein-Coupled Receptor Assay for rat Oxytocin Receptor (OXT) (AID 2283330)
# Chain of rat Oxytocin Receptor (OXT), Oxtr (gene 25342) (P70536 whole entry, looked up): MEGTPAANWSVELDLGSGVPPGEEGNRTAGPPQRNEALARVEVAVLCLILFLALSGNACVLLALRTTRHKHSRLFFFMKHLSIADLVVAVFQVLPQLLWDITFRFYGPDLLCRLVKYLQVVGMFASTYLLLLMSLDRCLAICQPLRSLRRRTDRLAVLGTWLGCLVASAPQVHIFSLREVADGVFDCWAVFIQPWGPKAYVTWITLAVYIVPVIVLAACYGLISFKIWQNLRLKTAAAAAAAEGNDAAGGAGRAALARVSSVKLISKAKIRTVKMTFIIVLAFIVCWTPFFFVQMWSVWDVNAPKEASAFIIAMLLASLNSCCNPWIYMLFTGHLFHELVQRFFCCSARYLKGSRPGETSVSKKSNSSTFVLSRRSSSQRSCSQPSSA
# In short: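 Radioligand displacement on rat uterine membranes, 1 h incubation, filter-based scintillation counting. Chemicals were screened in duplicate at 25 uM, and those passing threshold were retested in concentration-response up to 50 uM. Loss of binding was fitted versus DMSO.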
# [3] = target: Small conductance calcium-activated potassium channel protein 1 (Rattus norvegicus) (UniProt P70606); assay: NVS_IC_rKCaCh: NovaScreen (NVS) Ion Channel Assay for rat Potassium Channel, Ca2+ Act., VI (KCaCh) (AID 2283336)
# Chain of Small conductance calcium-activated potassium channel protein 1 (Rattus norvegicus) (P70606 whole entry, looked up): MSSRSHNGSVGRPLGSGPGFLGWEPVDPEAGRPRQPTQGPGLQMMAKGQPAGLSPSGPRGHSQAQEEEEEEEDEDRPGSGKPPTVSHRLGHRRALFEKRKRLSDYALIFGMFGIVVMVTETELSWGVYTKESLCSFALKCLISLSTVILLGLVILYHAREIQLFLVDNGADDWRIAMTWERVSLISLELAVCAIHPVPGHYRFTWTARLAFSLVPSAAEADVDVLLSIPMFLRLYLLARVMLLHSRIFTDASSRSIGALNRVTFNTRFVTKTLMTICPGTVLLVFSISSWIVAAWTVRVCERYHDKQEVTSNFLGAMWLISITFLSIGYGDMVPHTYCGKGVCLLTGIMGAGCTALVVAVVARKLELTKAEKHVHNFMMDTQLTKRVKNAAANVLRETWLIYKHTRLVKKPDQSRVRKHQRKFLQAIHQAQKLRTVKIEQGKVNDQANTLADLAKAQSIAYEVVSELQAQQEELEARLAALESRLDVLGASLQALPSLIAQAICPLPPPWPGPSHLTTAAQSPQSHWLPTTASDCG
# In short: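 Radioligand binding to rat forebrain membranes, cell-free, read 1 hour after dosing by filter-based scintillation counting. Compounds first run in duplicate at 25 uM, actives then in concentration series; loss of signal vs DMSO indicates displacement.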
# [4] = target: human Constitutive Androstane Receptor (CAR), NR1I3 (gene 9970) (UniProt Q14994); assay: NVS_NR_hCAR_Agonist: NovaScreen (NVS) Nuclear Receptor Binding Assay for human Constitutive Androstane Receptor Agonism (CAR) (AID 2283328)
# In short: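 Cell-free TR-FRET binding readout with extracted human CAR protein, read 1 h after dosing. Gain of signal fitted against DMSO baseline. Single-concentration duplicates at 25 uM, then concentration-response up to 50 uM for actives.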
# [5] = target: bovine Gamma-Aminobutyric Acid Type A Receptor Agonist (GABAR Agonist), GABRA1 (gene 780973) (UniProt P08219); assay: NVS_LGIC_bGABAR_Agonist: NovaScreen (NVS) Ligand-Gated Ion Channel Assay for bovine Gamma-Aminobutyric Acid Type A Receptor Agonist (GABAR Agonist) (AID 2283338)
# Chain of bovine Gamma-Aminobutyric Acid Type A Receptor Agonist (GABAR Agonist), GABRA1 (gene 780973) (P08219 whole entry, looked up): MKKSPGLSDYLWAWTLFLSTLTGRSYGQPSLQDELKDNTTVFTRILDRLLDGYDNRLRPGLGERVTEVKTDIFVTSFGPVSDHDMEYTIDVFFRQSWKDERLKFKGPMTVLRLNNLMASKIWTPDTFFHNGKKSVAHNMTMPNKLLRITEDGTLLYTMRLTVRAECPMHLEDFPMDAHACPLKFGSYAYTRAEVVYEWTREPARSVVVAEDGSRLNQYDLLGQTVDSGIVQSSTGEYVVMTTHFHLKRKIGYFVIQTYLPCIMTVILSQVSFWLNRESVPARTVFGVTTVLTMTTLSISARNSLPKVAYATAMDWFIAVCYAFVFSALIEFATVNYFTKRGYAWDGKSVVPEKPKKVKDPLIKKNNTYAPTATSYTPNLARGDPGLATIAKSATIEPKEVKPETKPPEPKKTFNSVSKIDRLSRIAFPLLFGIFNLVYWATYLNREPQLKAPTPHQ
# In short: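 Radioligand binding to bovine cerebellar membranes in agonist format, read by filter-based scintillation counting after 1 h. Primary screen in duplicate at 25 uM, with actives followed in concentration series. Gain of signal versus DMSO.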
# [6] = target: human Androgen Receptor (AR), AR (gene 367) (UniProt P10275); assay: NVS_NR_hAR: NovaScreen (NVS) Nuclear Receptor Binding Assay for human Androgen Receptor (AR) (AID 2283332)
# Chain of human Androgen Receptor (AR), AR (gene 367) (P10275 whole entry, looked up): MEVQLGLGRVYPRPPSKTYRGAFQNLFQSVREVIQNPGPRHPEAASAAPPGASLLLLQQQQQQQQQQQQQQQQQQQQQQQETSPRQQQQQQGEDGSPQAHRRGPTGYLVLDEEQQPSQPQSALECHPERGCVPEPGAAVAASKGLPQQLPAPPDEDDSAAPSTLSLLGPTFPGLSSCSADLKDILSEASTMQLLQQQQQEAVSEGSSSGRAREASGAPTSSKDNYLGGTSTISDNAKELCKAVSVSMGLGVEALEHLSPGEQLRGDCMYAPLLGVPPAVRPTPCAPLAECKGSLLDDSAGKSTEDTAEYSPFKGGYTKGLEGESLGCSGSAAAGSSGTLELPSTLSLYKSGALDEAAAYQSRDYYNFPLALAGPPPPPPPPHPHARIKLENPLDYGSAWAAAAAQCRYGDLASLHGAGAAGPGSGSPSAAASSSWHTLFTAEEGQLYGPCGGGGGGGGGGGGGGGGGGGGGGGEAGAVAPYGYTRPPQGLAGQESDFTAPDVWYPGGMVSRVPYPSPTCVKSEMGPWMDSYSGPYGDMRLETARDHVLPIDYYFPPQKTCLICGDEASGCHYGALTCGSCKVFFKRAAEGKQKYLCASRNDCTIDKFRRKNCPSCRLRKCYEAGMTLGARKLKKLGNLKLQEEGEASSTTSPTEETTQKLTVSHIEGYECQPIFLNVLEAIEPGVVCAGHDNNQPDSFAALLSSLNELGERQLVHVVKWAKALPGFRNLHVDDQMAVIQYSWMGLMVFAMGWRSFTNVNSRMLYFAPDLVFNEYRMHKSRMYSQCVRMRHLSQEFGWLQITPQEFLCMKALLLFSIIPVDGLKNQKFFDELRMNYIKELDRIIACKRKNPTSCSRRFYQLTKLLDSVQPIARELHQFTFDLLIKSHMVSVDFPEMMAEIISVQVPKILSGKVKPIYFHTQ
# In short: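 Radioligand competitive binding, scintillation read-out, in cell-free extract from LnCAP, measured 20 h after dosing. Screened first in duplicate at 25 uM, then concentration series for actives; activity fitted against DMSO.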
# [7] = target: Glutamate receptor ionotropic, kainate 1 (Rattus norvegicus) (UniProt P22756); assay: NVS_IC_rKAR: NovaScreen (NVS) Ion Channel Assay for rat Kainic Acid Receptors (KAR) (AID 2283334; active = hit-call score of the fitted dose curve at least 0.9, where 1 is the maximum; inactive = score below 0.9)
# Chain of Glutamate receptor ionotropic, kainate 1 (Rattus norvegicus) (P22756 whole entry, looked up): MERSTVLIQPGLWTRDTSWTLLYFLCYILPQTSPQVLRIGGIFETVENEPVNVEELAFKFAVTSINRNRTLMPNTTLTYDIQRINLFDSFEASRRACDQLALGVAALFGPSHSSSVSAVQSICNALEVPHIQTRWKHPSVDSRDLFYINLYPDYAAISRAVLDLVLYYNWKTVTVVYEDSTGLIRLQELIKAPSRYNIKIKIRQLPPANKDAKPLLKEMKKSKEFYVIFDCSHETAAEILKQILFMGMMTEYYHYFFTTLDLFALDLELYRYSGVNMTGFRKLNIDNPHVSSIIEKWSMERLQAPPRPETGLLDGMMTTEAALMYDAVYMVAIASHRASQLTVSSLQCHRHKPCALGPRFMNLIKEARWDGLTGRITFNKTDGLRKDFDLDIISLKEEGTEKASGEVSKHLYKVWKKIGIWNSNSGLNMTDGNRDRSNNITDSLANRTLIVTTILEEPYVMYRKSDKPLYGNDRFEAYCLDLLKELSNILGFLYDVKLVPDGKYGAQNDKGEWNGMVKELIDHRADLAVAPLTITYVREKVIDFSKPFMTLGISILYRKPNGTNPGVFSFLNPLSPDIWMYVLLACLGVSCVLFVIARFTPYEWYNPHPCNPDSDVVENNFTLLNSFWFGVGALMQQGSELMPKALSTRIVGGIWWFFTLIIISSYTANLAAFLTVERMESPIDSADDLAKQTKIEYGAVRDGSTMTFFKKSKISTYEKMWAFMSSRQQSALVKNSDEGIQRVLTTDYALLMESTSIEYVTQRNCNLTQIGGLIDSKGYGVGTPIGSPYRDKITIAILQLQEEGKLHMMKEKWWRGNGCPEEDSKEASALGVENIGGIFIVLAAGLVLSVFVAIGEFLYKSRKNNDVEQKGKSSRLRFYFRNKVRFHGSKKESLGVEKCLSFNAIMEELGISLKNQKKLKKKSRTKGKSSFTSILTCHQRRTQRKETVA
# In short: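 Radioligand displacement binding using rat forebrain membranes, 1 h incubation, filter-based scintillation counting. Screened in duplicate at 25 uM, with actives retested in concentration-response up to 50 uM; fitted against DMSO.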
# [8] = target: human Peripheral-type Benzodiazepine Receptor (PBR), TSPO (gene 706) (UniProt P30536); assay: NVS_MP_hPBR: NovaScreen (NVS) Membrane Protein Assay for human Peripheral-type Benzodiazepine Receptor (PBR) (AID 2283331);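 note: hits reduce radioligand binding relative to DMSO baseline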
# Chain of human Peripheral-type Benzodiazepine Receptor (PBR), TSPO (gene 706) (P30536 whole entry, looked up): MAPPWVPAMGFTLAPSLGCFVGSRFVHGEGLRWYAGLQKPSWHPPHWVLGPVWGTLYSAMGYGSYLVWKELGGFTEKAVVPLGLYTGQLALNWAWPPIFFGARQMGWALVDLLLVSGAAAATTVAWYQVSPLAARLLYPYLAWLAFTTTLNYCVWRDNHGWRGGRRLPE
# In short: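 Scintillation counts of filter-bound radioligand served as read-out after 1 h chemical dosing of human colonic membrane preparations. Activity was scored as signal loss against DMSO; initial duplicates at 25 uM, confirmatory concentration series afterward.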
# [9] = target: Sodium channel protein type 1 subunit alpha (Rattus norvegicus) (UniProt P04774); assay: NVS_IC_rNaCh_site2: NovaScreen (NVS) Ion Channel Assay for rat Sodium Channel, Site 2 (NaCh) (AID 2283322);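 note: hit means loss of radioligand binding signal relative to DMSO so AC50 marks displacement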
# In short: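 Membranes: rat forebrain. Format: competitive radioligand displacement, filter separation, scintillation readout, 1 h exposure. Primary screen in duplicate at 25 uM; actives retested in concentration series.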
# [10] = target: rat Thyrotropin Releasing Hormone Receptor (TRH), Trhr (gene 25570) (UniProt Q01717); assay: NVS_GPCR_rTRH: NovaScreen (NVS) G Protein-Coupled Receptor Assay for rat Thyrotropin Releasing Hormone Receptor (TRH) (AID 2283329);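 note: hit means lower bound tracer signal versus DMSO baseline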
# Chain of rat Thyrotropin Releasing Hormone Receptor (TRH), Trhr (gene 25570) (Q01717 whole entry, looked up): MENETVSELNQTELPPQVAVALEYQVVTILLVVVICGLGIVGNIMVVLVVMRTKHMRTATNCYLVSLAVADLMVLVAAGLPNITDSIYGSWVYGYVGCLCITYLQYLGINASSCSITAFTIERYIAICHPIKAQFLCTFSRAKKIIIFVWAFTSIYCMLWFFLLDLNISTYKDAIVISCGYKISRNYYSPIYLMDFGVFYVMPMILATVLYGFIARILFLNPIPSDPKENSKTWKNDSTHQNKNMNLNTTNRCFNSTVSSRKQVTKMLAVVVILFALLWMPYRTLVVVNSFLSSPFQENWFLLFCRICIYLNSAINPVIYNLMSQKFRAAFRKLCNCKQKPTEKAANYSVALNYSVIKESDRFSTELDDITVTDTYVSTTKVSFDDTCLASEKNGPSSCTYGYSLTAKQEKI
# In short: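 Test compounds are screened at 25 uM in duplicate against radioligand binding in rat forebrain membranes, with active pairs followed up over a concentration range. Detection uses filter-based radiodetection after a 4 h exposure.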
# [11] = target: bovine Gamma-Aminobutyric Acid Type A Receptor BDZ, alpha 5 site (GABARa5), GABRA5 (gene 523515) (UniProt Q08E50); assay: NVS_LGIC_bGABARa5: NovaScreen (NVS) Ligand-Gated Ion Channel Assay for bovine Gamma-Aminobutyric Acid Type A Receptor BDZ, alpha 5 site (GABARa5) (AID 2283323)
# Chain of bovine Gamma-Aminobutyric Acid Type A Receptor BDZ, alpha 5 site (GABARa5), GABRA5 (gene 523515) (Q08E50 whole entry, looked up): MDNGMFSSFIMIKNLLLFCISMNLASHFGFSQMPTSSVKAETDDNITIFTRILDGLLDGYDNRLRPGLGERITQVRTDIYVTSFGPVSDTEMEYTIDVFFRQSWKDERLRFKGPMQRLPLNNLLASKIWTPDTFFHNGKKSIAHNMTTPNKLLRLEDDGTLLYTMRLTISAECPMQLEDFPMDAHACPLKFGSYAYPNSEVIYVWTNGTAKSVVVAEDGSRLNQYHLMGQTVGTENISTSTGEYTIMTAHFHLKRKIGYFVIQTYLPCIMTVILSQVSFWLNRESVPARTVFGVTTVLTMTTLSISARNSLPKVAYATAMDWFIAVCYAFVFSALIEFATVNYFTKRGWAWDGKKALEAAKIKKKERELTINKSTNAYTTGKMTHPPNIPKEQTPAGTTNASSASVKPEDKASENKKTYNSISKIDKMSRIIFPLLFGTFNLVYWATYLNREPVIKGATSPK
# In short: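 Radioligand competitive displacement binding on bovine hippocampal membranes, read 1 hr after dosing by filter-based scintillation counting. Primary screen at 25 uM in duplicate; actives (e.g. ≥30% inhibition) then run in concentration-response up to 50 uM.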
# [12] = target: rat Gamma-Aminobutyric Acid Type A Receptor BDZ, alpha 6 site (GABARa6), Gabra6 (gene 29708) (UniProt P30191); assay: NVS_LGIC_rGABARa6: NovaScreen (NVS) Ligand-Gated Ion Channel Assay for rat Gamma-Aminobutyric Acid Type A Receptor BDZ, alpha 6 site (GABARa6) (AID 2283339)
# In short: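 Rat cerebellar membranes; radioligand binding, filtration and scintillation counting, read 1 h after dosing. Single-concentration duplicate screen at 25 uM, then concentration-response up to 50 uM for actives; loss of signal fitted versus DMSO baseline.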
# [13] = NVS_IC_rCaBTZCHL: NovaScreen (NVS) Ion Channel Assay for Calcium Channel, Type L, Benzothiazepine Site (CaBTZCHL) (AID 2283337)
# In short: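 Competitive displacement of a site-specific radioligand from rat cortex membranes, measured as signal loss against DMSO baseline by filter radiodetection after 1.5 h. Single-point 25 uM primary screen.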
# [14] = target: rat Glutamate, NMDA Agonist Site (GluNMDA), Grin1 (gene 24408) (UniProt P35439); assay: NVS_LGIC_rGluNMDA_Agonist: NovaScreen (NVS) Ligand-Gated Ion Channel Assay for rat Glutamate, NMDA Agonist Site (GluNMDA) (AID 2283327)
# In short: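 Rat forebrain membranes, radioligand binding in the agonist-site protocol; 1 h after dosing; filter-based scintillation counting. Single-concentration duplicate screen at 25 uM, then concentration-response up to 50 uM for actives; gain-of-signal vs DMSO.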
# [15] = target: rat Glutamate, MK-801 Agonist Site (GluNMDA_MK801), Grin1 (gene 24408) (UniProt P35439); assay: NVS_LGIC_rGluNMDA_MK801_Agonist: NovaScreen (NVS) Ligand-Gated Ion Channel Assay for rat Glutamate, MK-801 Agonist Site (GluNMDA_MK801) (AID 2283340)
# In short: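 Radioligand binding at MK-801 site in rat forebrain membranes, 1.5 h incubation, filter-based scintillation counting. Initially 25 uM in duplicate; actives then run in concentration-response up to 50 uM, fitted for gain of signal versus DMSO.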
# [16] = target: rat Glycine Receptor, Strychnine-sensitive (GlyRStrySens), Glra1 (gene 25674) (UniProt P07727); assay: NVS_LGIC_rGlyRStrySens: NovaScreen (NVS) Ligand-Gated Ion Channel Assay for rat Glycine Receptor, Strychnine-sensitive (GlyRStrySens) (AID 2283341)
# In short: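 Radioligand displacement on rat spinal cord membranes, 1 hr, filter scintillation read-out. Single-concentration duplicate screen at 25 uM; chemicals meeting threshold (e.g., 30% inhibition) rerun in concentration-response up to 50 uM. Loss of binding fitted versus DMSO.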
smiles,measurement,setting,value
Clc1ccc(Cl)cc1,outcome,[1],inactive
same,outcome,[2],inactive
c1ccc(-c2ccccc2)cc1,outcome,[3],inactive
O=C(O)C(F)(F)C(F)(F)C(F)(F)C(F)(F)C(F)(F)F,outcome,[1],inactive
same,outcome,[4],inactive
NS(=O)(=O)C(F)(F)C(F)(F)C(F)(F)C(F)(F)C(F)(F)C(F)(F)C(F)(F)C(F)(F)F,outcome,[5],inactive
CCC(=O)O[C@H]1CC[C@H]2[C@@H]3CCC4=CC(=O)CC[C@]4(C)[C@H]3CC[C@]12C,AC50,[6],26.8 nM (active) and 48 nM (active)
COS(=O)(=O)OC,outcome,[7],inactive
Cc1ccc(O)c(C)c1,outcome,[8],inactive
c1cc2ccc3cccc4ccc(c1)c2c34,outcome,[5],inactive
O=C(N[C@H]1CN2CCC1CC2)c1cc2ccoc2cn1,AC50,[9],11.7 µM (active)
same,AC50,[1],1.35 µM (active)
C[C@]12CCC(=O)C=C1CC[C@@H]1[C@@H]2CC[C@]2(C)C(=O)CC[C@@H]12,AC50,[9],25 µM (active)
C[C@]12CCC(=O)C=C1CC[C@@H]1[C@@H]2CC[C@@]2(C)[C@H]1CC[C@]2(C)O,AC50,[9],3.26 µM (active)
same,outcome,[10],inactive
CCNc1nc(NC(C)C)nc(SC)n1,outcome,[10],inactive
CO/C=C(/C(=O)OC)c1ccccc1COc1cccc(C(F)(F)F)n1,AC50,[8],4.21 µM (active)
CC#Cc1cc(C)nc(Nc2ccccc2)n1,outcome,[5],inactive
O=C(O)C(F)(F)C(F)(F)C(F)(F)C(F)(F)C(F)(F)C(F)(F)C(F)(F)C(F)(F)C(F)(F)F,outcome,[5],inactive
CCC(C)(CC)c1cc(NC(=O)c2c(OC)cccc2OC)on1,outcome,[11],inactive
same,outcome,[8],inactive
OCC(O)CO,outcome,[10],inactive
O=S(=O)(O)C(F)(F)C(F)(F)C(F)(F)C(F)(F)C(F)(F)C(F)(F)F,outcome,[12],inactive
CCCCCCCCCC[N+](C)(C)CCCCCCCCCC,AC50,[9],1.03 µM (active)
same,outcome,[1],inactive
same,AC50,[2],18.6 µM (active)
same,AC50,[8],21.5 µM (active)
same,AC50,[13],4.34 µM (active)
same,outcome,[5],inactive
CCOC(=O)C(O)(c1ccc(Cl)cc1)c1ccc(Cl)cc1,AC50,[6],6.91 µM (active)
Oc1ccc(C(c2ccc(O)cc2)(C(F)(F)F)C(F)(F)F)cc1,AC50,[9],5.87 µM (active)
same,AC50,[14],19.5 µM (active)
same,AC50,[2],13.6 µM (active)
same,AC50,[15],19.8 µM (active)
same,outcome,[16],inactive
